This note sets out measurements from PubChem BioAssay (NCI).

Assay in all cases: NCI-60 one-dose screen, 48 h (100 = growth as untreated, 0 = no growth, -100 = all killed)
Holding throughout (settings): 10 µM unless noted

For experiment [1], the system named is NCI-H23 lung.
Experiment [2] concerns NCI-H226 lung.
The subject of experiment [3] is NCI-H322M lung.
Experiment [4] concerns HOP-62 NSCLC.
Experiment [5] has as its system NCI-H460 lung.
Experiment [6] has as its system HOP-92 NSCLC.
Experiment [7] concerns NCI-H522 lung.
Experiment [8] relates to A549/ATCC NSCLC.
Experiment [9] concerns 786-0 renal.
For experiment [10], the system named is COLO 205 colon.

Molecules are shown by their SMILES. About 83,000 compounds went through this panel and 20% of them were active in at least one assay; those are over-represented in the sample as a whole.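 Note: values are percent growth. 100 is the growth of untreated cells, values between 100 and 0 indicate rising inhibition; between -100 and 0 indicates cell death.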 Unmarked numbers belong to inactive results. Active and inactive are the calls of the source. How the source made its calls: active means growth percent below 10; inactive means the rest.

`CN1CCN(Cn2nc(-c3cc(F)c(Cl)cc3Cl)n(/N=C/c3ccc(N(C)C)cc3)c2=S)CC1`: the growth in experiment [1] was 98%; in experiment [2], 101%; in experiment [3] it was 83.1%; in experiment [4], 56%; in experiment [5], 115%; in [6], 84.5%. Further, the growth was 69% in experiment [7], 106% in [8], 93.3% in experiment [9] and 103% in [10].

As for `COc1cc(Cn2cc3c(c2)-c2onc(CO)c2CC3)cc(OC)c1OC`, the growth in [1] is 92.7%; in experiment [2] it was 81.5%; in [3], 85.1%; in [4], 85.7%; in experiment [5], 93.6%; in [6] it was 67%. Further, the growth was 87.7% in experiment [7], 99.8% in experiment [8], 90.9% in experiment [9] and 107% in experiment [10].

On to `Nc1nc(Cl)c2c(C(F)(F)F)cn(CC3CCNCC3)c2n1`, for which the growth in experiment [1] was 47.5%; in [2], 111%; in experiment [3], 100%; in experiment [4] it was 103%; in experiment [5] it was 103%; in [6] it was 57.9%. Also, the growth in [7] is 5.07% (active); in experiment [8] it was 94.2%; in experiment [9], 95.5%; in experiment [10], 94%.

Take `COc1ccc2c(c1)OC(N(C(C)=O)C(C)=O)=C(C#N)C2c1ccc(F)cc1` (stereo not given): the growth in [1] was 50.9%; in experiment [2], 75.2%; in experiment [3] it was 48.8%; in experiment [4], 39.2%; in experiment [5], 15.8%; in experiment [6], 63.4%. Moreover, the growth in experiment [7] was -5.26% (active); in [8], 45.1%; in experiment [9], 28.9%; in [10], 30.2%.

Consider `O[C@@H]1CCO[C@H](c2ccc3ccccc3c2)C1`, for which the growth was 95.3% in experiment [1]; 96.8% in [2]; 104% in experiment [3]; 99.5% in experiment [4]; 107% in experiment [5]; 93.1% in [6]. Also, the growth is 87.9% in experiment [7], 96.7% in experiment [8], 98.7% in experiment [9] and 106% in [10].

In the case of `Cc1cccc(CC(=O)c2ccccc2)n1`, the growth is 94.5% in experiment [1]; 95.8% in experiment [2]; 87.3% in [3]; 78.4% in [4]; 95.7% in [5]; 82.2% in experiment [6]. Further, the growth in experiment [7] was 80.9%; in experiment [8] it was 74.2%; in experiment [9], 94.4%; in experiment [10], 103%.

Turning to `O=C(Nc1ccc(-n2ccc3c(NC(=O)c4ccccc4)ncnc32)cc1)c1cccc(C(F)(F)F)c1`, the growth in experiment [1] is 80.6%; in experiment [2] it was 70.8%; in [3], 62.9%; in [4], 71.5%; in experiment [5], 10.2%; in [6] it was 81.2%. Further, the growth in experiment [7] is 45.4%; in experiment [8] it was 32.7%; in [9], 56.2%; in [10], 51.9%.

For the compound `Cc1cc[n+](CCCC[n+]2ccc(C)cc2)cc1`, the growth in experiment [1] is 96%; in experiment [2], 99%; in [3] it was 97.1%; in experiment [4], 108%; in experiment [5], 108%; in [6], 74.3%. For the same compound, the growth was 120% in experiment [7], 104% in experiment [8], 95.8% in experiment [9] and 110% in experiment [10].

With `Cl[C@@H]1CCO[C@H](c2cc3ccccc3c3ccccc23)C1`, the growth in experiment [1] is 95.5%; in [2], 89.8%; in experiment [3], 94.6%; in [4], 98.8%; in experiment [5], 99%; in experiment [6] it was 89.1%. Further, the growth in experiment [7] was 82.6%; in experiment [8], 93.6%; in [9], 88.7%; in [10], 104%.

In the case of `COc1ccc(-n2c(-c3ccc(NC(=O)CCCl)cc3)nnc2-c2cc(OC)c(OC)c(OC)c2)cc1`, the growth is 54.8% in experiment [1]; 68.8% in [2]; 59.4% in [3]; 54.8% in [4]; 7.54% (active) in experiment [5]; 46.1% in experiment [6]. Further, the growth in experiment [7] was 43.8%; in experiment [8], 30.2%; in experiment [9], 75.4%; in [10], 8.54% (active).

In the case of `CC(C)C(=O)Nc1nc2c(s1)CCCc1ccn(S(=O)(=O)c3ccccc3)c1-2`, the growth in experiment [1] is 86.8%; in experiment [2], 94%; in experiment [3], 90%; in [4], 90.6%; in experiment [5] it was 103%; in experiment [6], 112%. The growth in experiment [7] was 70.5%; in experiment [8] it was 82.3%; in [9] it was 89.9%; in [10], 110%.

`COc1ccc(C(=O)Cn2cnc3c(Nc4cc(C(=O)Nc5ccc(N6CCN(CCO)CC6)cc5)ccc4C)ncnc32)cc1`: the growth in experiment [1] is 98.2%; in experiment [2], 96.9%; in experiment [3], 101%; in [4], 97.3%; in [5], 108%; in [6], 121%. Further, the growth in [7] is 87.8%; in [8], 108%; in experiment [9], 98.5%; in experiment [10], 104%.

Take `Cc1ccc2[nH]c3nc4cccnc4c(C)c3c2c1`: the growth in experiment [1] was 36.5%; in experiment [2], 77.9%; in experiment [3], 44.4%; in experiment [4] it was 63.2%; in experiment [5], 11.4%; in [6], 115%. Moreover, the growth is 70.3% in experiment [7], 74.5% in experiment [8], 107% in [9] and 101% in [10].
